# Values joined by “and” are separate entries in the source; they are usually repeats but may differ in a detail not shown here. Identical values can stand only once. Active and inactive are the calls of the source.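 Rule for the calls, unless noted: active = inhibition at or above 50% relative to wild type and mutant plate controls; inactive = inhibition below 50%.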
# Legend:
# [1] = loss of swimming-algae plug formation – whole organism, Chlamydomonas reinhardtii, WT vs cilia-less mutant, absorbance, 96-well, primary screen (AID 463189); settings: Chlamydomonas reinhardtii gravitaxis, OD600 absorbance, 2 days; at 10 µM; stronger effect = higher value;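 note: 0% = wild type cc124 cells in DMSO and 100% = ciliumless bld1 mutant cells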
# [2] = reduction of polyQ htt aggregates in cells – imaging, exon1htt(103Q)mCFP cells, high-content imaging, primary screen (AID 483;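 active = visual image review flags a hit and inhibition of aggregation exceeds 20%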;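 note: compound exposure lasted 3 days before fixation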;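 for nuclei count: percent of the per-plate median nuclei count of sample wells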); settings: exon1htt(103Q)mCFP cell line, aggregate imaging, at 2 µM; inhibition of aggregation: stronger effect = higher value; nuclei count: measured here: cell count, toxicity
# [3] = endothelial E-selectin expression blockers – imaging, HUVEC, immunofluorescence, MLSMR starter and 10KST1 sets, primary screen (AID 487;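 active = visually confirmed hit in the image check and inhibition above 20%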;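 for inhibition: signal is fraction of cell area covered by stained E-selectin grains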;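 for nuclei count: 100% = median nuclei count of all wells on the same plate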); settings: HUVEC TNFalpha-induced E-selectin immunofluorescence imaging, at 2 µM; inhibition: stronger effect = higher value; nuclei count: measured here: cell number, toxicity
# [4] = Primary imaging screen for DUSP6 inhibitors that restore phospho-Erk in transfected HeLa cells, chemical complementation (AID 609;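 active = compounds giving at least 50% inhibition in the cell-based MKP-3 phosphatase rescue imaging test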;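 for inhibition: phospho-Erk level distribution per well compared with pooled transfected vehicle control wells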); settings: HeLa MKP-3 transfected, phospho-Erk imaging KS statistic, at 10 µM
# [5] = molecular target: Dual specificity protein phosphatase 6 (Homo sapiens) (UniProt Q16828); assay: as above; settings: HeLa MKP-3 transfected, phospho-Erk imaging KS statistic, at 10 µM, stronger effect = higher value
# Chain of Dual specificity protein phosphatase 6 (Homo sapiens) (Q16828 whole entry, looked up): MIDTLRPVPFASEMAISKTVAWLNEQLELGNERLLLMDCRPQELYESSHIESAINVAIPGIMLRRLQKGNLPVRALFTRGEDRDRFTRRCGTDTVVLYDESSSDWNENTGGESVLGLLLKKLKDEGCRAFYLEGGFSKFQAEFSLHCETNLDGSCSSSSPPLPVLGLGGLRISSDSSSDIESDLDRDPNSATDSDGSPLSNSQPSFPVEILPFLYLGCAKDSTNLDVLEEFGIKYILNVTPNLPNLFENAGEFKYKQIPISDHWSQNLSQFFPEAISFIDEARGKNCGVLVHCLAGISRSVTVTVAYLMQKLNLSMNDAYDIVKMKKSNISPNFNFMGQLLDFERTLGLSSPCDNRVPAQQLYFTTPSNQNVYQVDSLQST
# [6] = molecular target: Voltage-gated potassium channel subunit beta-2 (Rattus norvegicus) (UniProt P62483); assay: inhibitors of rat Kvbeta2 reductase activity – biochemical, NADPH fluorescence, primary screen (AID 622;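 active = fluorescence slope higher than the sample average by over 3 SD, cut at about -0.22 in these data, passing the limit was not always enough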;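 note: slope of raw intensity against log time taken from 70 to 1610 s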); settings: recombinant KvBeta, 4-cyanobenzaldehyde reduction, at 10 µM, stronger effect = higher value
# Chain of Voltage-gated potassium channel subunit beta-2 (Rattus norvegicus) (P62483 whole entry, looked up): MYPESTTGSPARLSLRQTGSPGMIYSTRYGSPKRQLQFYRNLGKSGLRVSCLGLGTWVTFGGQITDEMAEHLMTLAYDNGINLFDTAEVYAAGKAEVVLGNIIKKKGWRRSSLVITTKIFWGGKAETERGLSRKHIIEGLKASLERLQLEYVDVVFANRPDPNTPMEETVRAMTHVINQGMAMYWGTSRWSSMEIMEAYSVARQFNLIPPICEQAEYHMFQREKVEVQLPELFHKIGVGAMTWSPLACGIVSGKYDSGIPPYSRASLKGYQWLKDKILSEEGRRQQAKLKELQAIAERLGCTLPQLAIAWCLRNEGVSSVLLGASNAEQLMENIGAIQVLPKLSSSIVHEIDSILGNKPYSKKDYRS
# [7] = molecular target: Voltage-gated potassium channel subunit beta-2 (Rattus norvegicus) (UniProt P62483); assay: enhancers of rat Kvbeta2 NADPH turnover – biochemical, NADPH fluorescence, primary screen (AID 623;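 active = NADPH fluorescence slope more negative than the mean of all samples by about 3 SD, 99.7% confidence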;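 note: fluorescence intensity change per second fitted from 20 to 320 s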); settings: Recombinant KvBeta, NADPH fluorescence decrease slope, 10 min; at 10 µM; stronger effect = lower value
# [8] = molecular target: Alpha-2C adrenergic receptor (Homo sapiens) (UniProt P18825); assay: compounds altering alpha2C-coupled GIRK flux – cell-based, HEK293 alpha2C/GIRK1/2, thallium flux, primary screen (AID 624;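 active = fluorescence slope after compound addition differing from the mean of all screened samples at 99.7% confidence, in either direction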;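 note: slope of fluorescence ratio to pre-addition baseline per second over 15 to 24 s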); settings: thallium flux BTC fluorescence, at 10 µM, actives lie on both sides
# Chain of Alpha-2C adrenergic receptor (Homo sapiens) (P18825 whole entry, looked up): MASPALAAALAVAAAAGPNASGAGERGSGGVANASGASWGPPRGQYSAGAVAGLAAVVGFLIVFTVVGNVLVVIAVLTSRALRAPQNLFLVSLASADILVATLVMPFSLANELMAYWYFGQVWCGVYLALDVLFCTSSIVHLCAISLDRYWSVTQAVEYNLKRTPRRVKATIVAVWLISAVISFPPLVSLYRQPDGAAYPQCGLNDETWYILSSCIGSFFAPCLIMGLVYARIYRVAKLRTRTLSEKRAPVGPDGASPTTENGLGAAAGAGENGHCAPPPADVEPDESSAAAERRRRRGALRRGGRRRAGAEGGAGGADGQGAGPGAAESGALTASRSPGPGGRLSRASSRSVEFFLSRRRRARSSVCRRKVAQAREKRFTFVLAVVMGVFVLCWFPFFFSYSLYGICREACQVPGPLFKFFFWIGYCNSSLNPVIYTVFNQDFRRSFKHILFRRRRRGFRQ
# [9] = inhibitors of larval lipid processing in zebrafish, primary screen, whole organism, PED6 fluorescence, gall bladder and intestine (AID 686;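 active = a full or partial loss of lipid-probe fluorescence in the fish gall bladder, intestine or both, judged by eye; inactive = no fluorescence loss, or compound toxic to the fish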;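 note: larvae 5 to 7 days old with five fish per well; signal comes from phospholipase A2 cleavage of quenched PED6 carried via bile; overnight exposure to compound and PED6 before scoring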); settings: Zebrafish larvae PED6 lipid processing, fluorescence scoring
# [10] = blockers of RIG-like receptor reporter activation – cell-based, Sendai virus stimulus, luciferase, 10K MLSCN set, TLR/RLR signaling modifier project, primary screen (AID 602276;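 active = inhibition at or above 50% at 10 µM; inactive = inhibition below 50%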;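 note: firefly luciferase from ISG56 promoter only with Renilla not read in this screen; 0% = Sendai virus plus DMSO and 100% = medium plus DMSO without virus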); settings: HEK293 RL24 IRF3 luciferase reporter, at 10 µM, stronger effect = higher value
# [11] = TLR3 IRF3 reporter activation blockers – cell-based, poly I:C stimulus, luciferase, 10K MLSCN set, primary screen (AID 602277;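 active = inhibition of the reporter signal at or above 50%; inactive = inhibition below 50%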); settings: HEK293-TLR3 RL24 IRF3 luciferase reporter, at 10 µM, stronger effect = higher value
# [12] = molecular target: Muscarinic acetylcholine receptor M4 (Homo sapiens) (UniProt P08173); assay: M4-linked GIRK flux change, two-sided – cell-based, HEK293 M4/GIRK, thallium flux, BTC-AM, M4 allosteric agonist project, primary screen (AID 625;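 active = fluorescence slope after compound addition differing from the mean of all tested samples at 99.7% confidence, mostly higher but some lower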;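 note: thallium influx through GIRK channels coupled to M4 in HEK293 cells with BTC-AM dye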); settings: at 10 µM, actives lie on both sides
# Chain of Muscarinic acetylcholine receptor M4 (Homo sapiens) (P08173 whole entry, looked up): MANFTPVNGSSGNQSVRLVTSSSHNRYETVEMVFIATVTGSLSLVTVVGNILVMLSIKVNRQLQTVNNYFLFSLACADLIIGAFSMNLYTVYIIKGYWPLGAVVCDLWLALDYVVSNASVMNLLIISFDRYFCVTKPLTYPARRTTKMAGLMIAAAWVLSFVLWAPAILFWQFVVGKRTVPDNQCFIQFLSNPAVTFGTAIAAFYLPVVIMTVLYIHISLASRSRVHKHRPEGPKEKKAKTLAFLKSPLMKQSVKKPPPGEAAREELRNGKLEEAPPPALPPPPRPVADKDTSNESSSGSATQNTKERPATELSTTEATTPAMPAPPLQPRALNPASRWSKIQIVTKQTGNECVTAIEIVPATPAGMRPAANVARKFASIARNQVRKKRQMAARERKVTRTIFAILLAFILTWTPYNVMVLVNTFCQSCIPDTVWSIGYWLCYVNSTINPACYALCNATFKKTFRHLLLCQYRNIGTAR
# [13] = measured here: cell density z-score
# [14] = measured here: nuclear c-Myc green intensity z-score
# [15] = measured here: nuclear pErk red intensity z-score, stronger effect = higher value
compound,measurement,setting,value
CN[C@@H]1C[C@@H](c2ccc(Cl)c(Cl)c2)c2ccccc21,inhibition,[1],129% (active)
CC1=NN=C(c2ccc(N)cc2)c2cc3c(cc2C1)OCO3,inhibition,[1],-2.8% (inactive)
C=CCN1CC[C@]23c4c5ccc(O)c4O[C@H]2/C(=N/NC(=O)c2ccccc2)CC[C@@]3(O)[C@H]1C5,inhibition,[1],2.64% (inactive)
CC(N)C(=O)OC(C)(C)Cc1ccc(Cl)cc1 (stereo unspecified),inhibition,[1],-6.83% (inactive)
O=C(COc1ccc2ccccc2c1)N1CCN(C2CCN(Cc3ccccc3)CC2)CC1,inhibition of aggregation,[2],2.5% (inactive)
same,nuclei count,[2],75.6%
same,inhibition,[3],-123% (inactive)
same,nuclei count,[3],138%
same,z-score,[4]; [13],0.592
same,z-score,[4]; [14],-1.17
same,z-score,[4]; [15],0.865
same,inhibition,[5],1.04% (inactive)
same,fluorescence slope,[6],-0.309 (inactive)
same,NADPH fluorescence slope,[7],1.5e-05 (inactive)
same,slope,[8],0.00353 (inactive)
same,outcome,[9],inactive
same,inhibition,[1],64.5% (active)
same,inhibition,[10],8.43% (inactive)
same,inhibition,[11],-13.3% (inactive)
O=c1[nH]c2ccccc2n1CCCN1CCC(n2c(=O)[nH]c3cc(Cl)ccc32)CC1,inhibition of aggregation,[2],13.3% (inactive)
same,nuclei count,[2],79.8%
same,inhibition,[3],-81.4% (inactive)
same,nuclei count,[3],120%
same,z-score,[4]; [13],-1.29
same,z-score,[4]; [14],0.926
same,z-score,[4]; [15],0.563
same,inhibition,[5],12.4% (inactive)
same,fluorescence slope,[6],-0.455 (inactive)
same,NADPH fluorescence slope,[7],-4.5e-05 (inactive)
same,slope,[8],0.00301 (inactive)
same,inhibition,[1],2.96% (inactive) and 11.3% (inactive)
same,inhibition,[10],7.67% (inactive)
same,inhibition,[11],18.2% (inactive)
C[C@@H]1O[C@H](C[N+](C)(C)C)C[C@H]1O,inhibition,[1],3.38% (inactive)
C[C@]12CCC(=O)C=C1CC[C@@H]1[C@@H]2CC[C@]2(C)C(=O)CC[C@@H]12,inhibition of aggregation,[2],16.3% (inactive)
same,nuclei count,[2],88.1%
same,inhibition,[3],-105% (inactive)
same,nuclei count,[3],117%
same,z-score,[4]; [13],-1.04
same,z-score,[4]; [14],-1.5
same,z-score,[4]; [15],2.67
same,inhibition,[5],11.3% (inactive)
same,fluorescence slope,[6],-0.41 (inactive)
same,NADPH fluorescence slope,[7],2.5e-05 (inactive)
same,slope,[8],0.00365 (inactive)
same,outcome,[9],inactive
same,inhibition,[1],3.25% (inactive) and 26.7% (inactive)
same,inhibition,[10],5% (inactive)
same,inhibition,[11],31.7% (inactive)
C#CCN(C)[C@@H](C)Cc1ccccc1,inhibition,[1],7.92% (inactive)
CCCC(C)(COC(N)=O)COC(=O)NC(C)C (stereo unspecified),inhibition of aggregation,[2],18.2% (inactive)
same,nuclei count,[2],100%
same,inhibition,[3],0.8% (inactive)
same,nuclei count,[3],106%
same,z-score,[4]; [13],-1.69
same,z-score,[4]; [14],0.189
same,z-score,[4]; [15],-1.67
same,inhibition,[5],-0.493% (inactive)
same,fluorescence slope,[6],-0.459 (inactive)
same,NADPH fluorescence slope,[7],1.2e-05 (inactive)
same,slope,[8],0.0053 (inactive)
same,outcome,[9],inactive
same,inhibition,[1],-1.2% (inactive) and -10.3% (inactive)
same,inhibition,[10],3.15% (inactive)
same,inhibition,[11],14.5% (inactive)
CC(C)(O)[C@@H]1[C@H]2OC(=O)[C@@H]1[C@]1(O)C[C@H]3O[C@]34C(=O)O[C@H]2[C@]14C (tested in a mixture with another compound),inhibition,[1],-1.93% (inactive)
c1ccc2cc(CC3=NCCN3)ccc2c1,inhibition,[1],1.93% (inactive)
NC(N)=Nc1ccc2[nH]c3c(c2c1)C[C@@]1(O)[C@H]2Cc4ccc(O)c5c4[C@@]1(CCN2CC1CC1)[C@H]3O5,inhibition,[1],-0.588% (inactive)
COc1ccc(Cc2nccc3cc(OC)c(OC)cc23)cc1OC,inhibition of aggregation,[2],-8.7% (inactive)
same,nuclei count,[2],110%
same,inhibition,[3],-204% (inactive)
same,nuclei count,[3],140%
same,z-score,[4]; [13],1.76
same,z-score,[4]; [14],-0.33
same,z-score,[4]; [15],-0.255
same,inhibition,[5],9.37% (inactive)
same,fluorescence slope,[6],-0.442 (inactive)
same,NADPH fluorescence slope,[7],-7e-05 (inactive)
same,slope,[8],0.00447 (inactive)
same,outcome,[9],inactive; toxic
same,inhibition,[1],-20% (inactive) and 8.29% (inactive)
same,inhibition,[10],-5.8% (inactive)
same,inhibition,[11],-3.94% (inactive)
C=CCN1CCC2(C)c3cc(O)ccc3CC1[C@@H]2C (stereo partly specified),inhibition,[1],4.21% (inactive)
CC(N)Cc1c[nH]c2ccc(O)cc12 (stereo unspecified),inhibition,[1],7.26% (inactive)
COC(=O)c1cc2c(cn1)[nH]c1ccccc12,inhibition,[1],2.96% (inactive)
O=[N+]([O-])c1ccc2nc(N3CCNCC3)ccc2c1,inhibition,[1],14.2% (inactive)
O=P(c1ccccc1)(c1ccccc1)N1CCCCC1,inhibition,[3],-13.6% (inactive)
same,nuclei count,[3],99.1%
same,z-score,[4]; [13],-0.682
same,z-score,[4]; [14],-0.604
same,z-score,[4]; [15],-1.11
same,inhibition,[5],18.9% (inactive)
same,fluorescence slope,[6],-0.396 (inactive)
same,NADPH fluorescence slope,[7],1.4e-05 (inactive)
same,fluorescence slope,[12],0.00417 (inactive)
same,outcome,[9],inactive
same,inhibition,[1],-7.33% (inactive)
CCn1cnc2c(Nc3cccc(Cl)c3)nc(N[C@@H]3CCCC[C@@H]3N)nc21,inhibition,[1],4.56% (inactive)
CCCN1CC[C@@H]2c3cc(O)ccc3CC[C@@H]21,inhibition,[1],-3.65% (inactive)
C[N+]1(C)CCOC(O)(c2ccc(-c3ccc(C4(O)C[N+](C)(C)CCO4)cc3)cc2)C1 (stereo unspecified),inhibition,[1],1.34% (inactive)

# Reference: PubChem BioAssay
